PubChem BioAssay AID2732 (Emory University Molecular Libraries Screening Center, 2010)
The whole screen tested about 220,000 compounds, of which about 8,200 (3.7%) were called active.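 Rule for the calls: active = compounds that reduced the stress-induced luciferase reporter signal by more than about 70% of percent inhibition (limit read from the data); inactive = the rest.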 What follows is part of a selection rich in actives, with near analogues and random picks from the rest.

Assay: inhibitors of CHOP promoter induction, primary screen, cell-based, unfolded protein response, luciferase reporter (AID 2732);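 note: 0% = tunicamycin plus vehicle and 100% = wells without tunicamycin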
Conditions: CHO-K1 CHOP-promoter luciferase, tunicamycin-induced, 15-18 h; at 10 µM; hits give high values

SMILES	inhibition
CC(C)c1c(O)nc(SCCOc2ccc(Cl)cc2)[nH]c1=O	4.19% (inactive)
Cc1ccc(-c2cc(C(=O)N/N=C/C=C/c3ccccc3)n[nH]2)o1	13.4% (inactive)
Cc1cc(-c2n[nH]c(=S)n2/N=C/c2ccco2)n[nH]1	-10.9% (inactive)
CCCNc1c(N)c(=O)c1=O	3.2% (inactive)
O=C1CCC(=O)N(O)CCCCCNC(=O)CCC(=O)N(O)CCCCCNC(=O)CCC(=O)N(O)CCCCCN1	3.7% (inactive)
NNC(=O)c1oc2nc(-c3ccccc3)cc(-c3ccco3)c2c1N	-41.2% (inactive)
CCOc1ccc(C2NC(=S)NC3=C2CCc2ccccc23)cc1 (stereo not drawn)	-10.8% (inactive)
O=C(/C=C/Sc1ncn[nH]1)c1ccc(Cl)cc1	105% (active)
CCCCCOc1ccc(/C=C/C(=O)NCCc2nc3ccccc3[nH]2)cc1OC	70.7% (active)
COc1ccc2c(c1)C(C)=CC(C)(C)N2C(=O)CNCc1ccc2c(c1)OCO2	73.7% (active)
CC(C)(C)C(=O)Nc1c(Br)c(C2CC2)nn1-c1ccccc1	0.02% (inactive)
Cc1ccc(-c2csc(-c3c[nH]c4ccccc34)n2)cc1	98.1% (active)
CC(C)C(c1nnnn1Cc1ccccc1)N1CCC(C(N)=O)CC1 (stereo not drawn)	76.1% (active)
C/C(Cc1ccccc1)=N\NC(=O)CNC(=O)c1ccc2c(c1)OCCO2	14.9% (inactive)
Cn1nc(C(C)(C)C)c([N+](=O)[O-])c1C(N)=O	1.68% (inactive)
Cc1cccc(S(=O)(=O)CC(=O)Nc2nc(-c3ccccc3)cs2)c1	-8.42% (inactive)
COc1ccc(C(=O)c2oc3ccc(Br)cc3c2NC(C)=O)cc1	10% (inactive)
O=C(Nc1cccc(C(F)(F)F)c1)c1cnccn1	-10.5% (inactive)
CCn1c(SCC(=O)N/N=C/c2ccncc2)nc2ccccc21	24.8% (inactive)
CCOC(=O)c1c(NC(=O)C2CCN(S(=O)(=O)c3ccc(Cl)cc3)CC2)sc2c1CCCC2	15.6% (inactive)
CCOc1ccc2nc(Cl)c(C3CC(c4ccccc4)=NN3C(=O)c3cccs3)cc2c1 (stereo not drawn)	90.5% (active)

SMILES	inhibition
Brc1ccc2ncnc(NCc3cccnc3)c2c1	50.9% (inactive)
Cn1nc(C(F)(F)F)cc1C(=O)O	13.6% (inactive)
Oc1c(CN2CCN(c3ccc(F)cc3)CC2)cc(Cl)c2cccnc12	92% (active)
C/C(=N/Nc1nc(-c2ccccc2)c(CC(=O)O)s1)c1ccccc1	-18.2% (inactive)
COc1cc(OC)c(OC)cc1/C=N/Nc1ncnc2c1[nH]c1ccc(C)cc12	-33.8% (inactive)
COc1ccc(Nc2cc(=O)n(-c3ccccc3)c3c2c(=O)n(C)c(=O)n3C)cc1	7.22% (inactive)
CN(CC(=O)Nc1ccc(F)cc1)CC(=O)Nc1ccc(Cl)c(S(=O)(=O)N2CCOCC2)c1	-2.81% (inactive)
O=C(O)CC12CC3CC(C1)CC(n1ncc(NCc4ccc(F)cc4)c(Cl)c1=O)(C3)C2	-5.94% (inactive)
CC(=O)Nc1ccc(/C=N/NC(=O)c2cccs2)cc1	-21.6% (inactive)
Cc1[nH]n(-c2ccccc2)c(=O)c1/C=N/NC(=O)c1ccoc1C	51.5% (inactive)
O=C(Nc1nnc(Cc2ccc(Cl)cc2)s1)c1ccncc1	2.85% (inactive)
O=C(Cn1c(=O)n(Cc2ccco2)c(=O)c2ccccc21)NCC1CCCO1 (stereo not drawn)	19% (inactive)
O=C(/C=C/c1ccc(F)cc1)Nc1cccc(S(=O)(=O)Nc2cccc(C(F)(F)F)c2)c1	103% (active)
Cc1ccccc1N1CCN(Cc2nc(Cc3ccccc3F)no2)CC1	-7.61% (inactive)
C=CCOc1nc2c(c(=O)n(C)c(=O)n2C)n1Cc1ccc(Cl)cc1Cl	93.2% (active)
CC1CC(NC(=O)/C(C#N)=C/c2ccc[nH]2)CC(C)(C)C1 (stereo not drawn)	-0.59% (inactive)
O=C(N/N=C/c1cccc2cccnc12)[C@H]1C[C@@H]1c1ccccc1	52.4% (inactive)
Nc1nc(NC(=O)/C=C/c2ccc(F)cc2)nn1-c1ccccc1	18.8% (inactive)
COC(=O)c1cn(C(=O)c2ccc(Cl)cc2)c2ccccc12	9.55% (inactive)
CCN1CCN(c2nc(Nc3cc(OC)ccc3OC)nc(Nc3cc(OC)ccc3OC)n2)CC1	-5.76% (inactive)
O=[N+]([O-])c1ccc2nc(-c3ccccn3)[nH]c2c1	-8.07% (inactive)

SMILES	inhibition
Cn1c2ccccc2c2cc(/C=C(\NC(=O)c3ccccc3)C(=O)NCC(=O)O)ccc21	-15.8% (inactive)
COc1cc(OC)c2ccc(=O)oc2c1C(CCN1CCN(c2ccccc2)CC1)c1ccc2c(c1)OCO2 (stereo not drawn)	6.77% (inactive)
O=C(COc1ccccc1)NCCc1nc2ccccc2[nH]1	-0.39% (inactive)
CCOC(=O)c1c(NC(=S)NC(=O)c2ccco2)sc2c1CCCC2	85% (active)
Cc1cc(C(=O)CSc2nc(N)cc(=O)[nH]2)c(C)n1Cc1ccco1	3.96% (inactive)
O=C(Nc1ccc2c(c1)OCCO2)c1ccoc1	0.05% (inactive)
CSc1nc(C)nc2c1c(=O)n(C)c(=O)n2C	11.2% (inactive)
CCNc1nc(NCC)nc(N/N=C/c2ccc(O)c(OC)c2)n1	-5.61% (inactive)
CC(C)(O)C#Cc1ccc(C(=O)N2CCC(C(N)=O)(N3CCCCC3)CC2)cc1	20.2% (inactive)
O=C(CCc1ccccc1)NNc1ccc(F)cc1	4.92% (inactive)
COC(=O)c1sc(C(F)(F)F)c(-c2ccccc2)c1S(=O)(=O)N(C)C	21.3% (inactive)
O=C(O)c1ccccc1OCc1ccccc1Cl	-5.39% (inactive)
CCCc1c(C(=O)Nc2ccc(F)cc2)cnn1-c1ccccc1	14.9% (inactive)
CCOc1ccc(S(=O)(=O)N2CCCCCC2)c2ccccc12	71.1% (active)
Cc1ccc2c(c1)c1ncn(Cc3ccc(F)cc3)c(=O)c1n2C	21.6% (inactive)
Nc1nc(SC23CC4CC(CC(C4)C2)C3)ns1	11.6% (inactive)
O=c1c(-c2ccc3c(c2)OCCO3)c(C(F)(F)F)oc2cc(O)cc(O)c12	13.2% (inactive)
O=C(CCS(=O)(=O)c1ccccc1Cl)Nc1ccc(S(=O)(=O)Nc2ncccn2)cc1	3.66% (inactive)
CCCCCCn1c(SCC(=O)c2ccccc2)nc2c1c(=O)[nH]c(=O)n2C	-4.27% (inactive)
CC(C)c1ccc(NC(=S)NC2CC3C=CC2C3)cc1 (stereo not drawn)	51.2% (inactive)
CSc1nc2ccc(S(=O)(=O)N3CCc4ccccc43)cc2s1	71% (active)
